Assay [1] is described as follows: ATG_M_61_XSP2: Attagene TRANS-FACTORIAL Multi-Species (XSP2) HepG2 Assay for M61 Transcription Factor (Internal Marker) (AID 2283835).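 Further: active means a rise in signal above the DMSO baseline.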 In short, it runs like this: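 HepG2 cells transiently transfected with multiple GAL4-UAS reporter units; 3 nM 6-alpha-fluorotestosterone and 1.5 nM norgestrel present to stimulate androgen receptor. After 24 h compound exposure, reporter mRNA measured by RT-PCR and capillary electrophoresis fluorescence, gain-of-signal versus DMSO baseline.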

The nature of assay [2]: ATG_XTT_Cytotoxicity_XSP2: Cytotoxicity Assessment in the Attagene TRANS-FACTORIAL Multi-Species (XSP2) HepG2 Assay (AID 2283837; active means hit-call score of the fitted dose curve at least 0.9, where 1 is the maximum). In short, it runs like this:
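HepG2 cells, transiently transfected with multiple reporter constructs, exposed to chemical for 24 h. Cell number assessed with XTT fluorescence read-out; loss of signal fitted relative to DMSO.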

The target of assay [3] is human Thyroid hormone Receptor alpha (TRa), THRA (gene 7067) (UniProt P10827). Description: ATG_hTRa_XSP2: Attagene TRANS-FACTORIAL Multi-Species (XSP2) HepG2 Assay for human Thyroid hormone Receptor alpha (TRa) (AID 2283838; active means hit-call score of the fitted dose curve at least 0.9, where 1 is the maximum). An outline of the steps:
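HepG2 cells transiently transfected with multiplexed GAL4-UAS reporter units and exogenous NR-GAL4 chimeras; 24 h chemical exposure with 3 nM 6-alpha-fluorotestosterone and 1.5 nM norgestrel present. Reporter mRNA measured by RT-PCR, FAM labelling, HpaI digestion, capillary electrophoresis; gain-of-signal versus DMSO.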

Assay [4] in a line: CEETOX_H295R_11DCORT_noMTC: CeeTox H295R High-throughput Steroidogenesis Assay for 11-Deoxycortisol (11DCORT), maximum tolerated concentration (MTC) filtered results only (AID 2283911). Particulars: actives raise or lower the signal. An outline of the steps: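 H295R, OECD 456-based; 10 uM forskolin 48 h → compound (0.1% DMSO) 48 h → medium extracted, 11DCORT by LC-MS/MS. Gain/loss vs DMSO control, all concentrations kept regardless of MTT viability.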

The nature of assay [5]: CEETOX_H295R_OHPREG_noMTC: CeeTox H295R High-throughput Steroidogenesis Assay for OH-Pregnenolone (OHPREG), maximum tolerated concentration (MTC) filtered results only (AID 2283912). Particulars: actives raise or lower the signal. An outline of the steps: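 H295R human adrenal cells, forskolin-prestimulated (10 uM, 48 h), then exposed to test chemical in 0.1% DMSO for 48 h. 17alpha-hydroxypregnenolone in medium measured by HPLC-MS/MS after MTBE extraction; bidirectional fit versus DMSO, concentrations not MTC-filtered.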

Assay [6] can be described thus: CEETOX_H295R_OHPROG_noMTC: CeeTox H295R High-throughput Steroidogenesis Assay for OH-Progesterone (OHPROG), maximum tolerated concentration (MTC) filtered results only (AID 2283914). Particulars: actives raise or lower the signal. In short, it runs like this:
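H295R human adrenal cells prestimulated 48 h with 10 uM forskolin, then exposed 48 h to test chemical (0.1% DMSO final). Medium 17alpha-hydroxyprogesterone extracted with MTBE, quantified by HPLC-MS/MS; bidirectional fit versus DMSO, concentrations not MTC-filtered.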

Assay [7] in a line: CEETOX_H295R_CORTISOL_noMTC: CeeTox H295R High-throughput Steroidogenesis Assay for Cortisol, maximum tolerated concentration (MTC) filtered results only (AID 2283916). Particulars: actives raise or lower the signal. In short, it runs like this: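 H295R adrenal cells were pre-stimulated 48 h with 10 uM forskolin, then exposed 48 h to test chemical in 0.1% DMSO. Medium cortisol was measured by MTBE extraction and HPLC-MS/MS; bidirectional fit versus DMSO, concentrations not MTC-filtered.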

The nature of assay [8]: CEETOX_H295R_CORTIC_noMTC: CeeTox H295R High-throughput Steroidogenesis Assay for Corticosterone (CORTIC), maximum tolerated concentration (MTC) filtered results only (AID 2283917). Particulars: actives raise or lower the signal. An outline of the steps: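 H295R, 10 uM forskolin prestim 48 h → test chem (0.1% DMSO final) 48 h → media MTBE extraction → HPLC-MS/MS corticosterone. Bidirectional fit vs DMSO baseline; no MTT-based MTC filtering.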

A short description of assay [9]: CEETOX_H295R_DOC_noMTC: CeeTox H295R High-throughput Steroidogenesis Assay for DOC, maximum tolerated concentration (MTC) filtered results only (AID 2283918). Particulars: actives raise or lower the signal. In short, it runs like this:
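H295R cells prestimulated 48 h with 10 uM forskolin, then exposed 48 h to test chemical (0.1% DMSO final). Medium 11-deoxycorticosterone extracted with MTBE, quantified by HPLC-MS/MS; bidirectional fit versus DMSO, concentrations not MTC-filtered.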

Where “and” joins values, the source holds several entries; their conditions need not be identical. Equal entries are not always repeated. Results filed as inconclusive are left out. Calls of active or inactive are those of the source. How the source made its calls, unless noted: active means hit-call score of the fitted dose curve at least 0.9, where 1 is the maximum; inactive means score below 0.9.

Sequence of human Thyroid hormone Receptor alpha (TRa), THRA (gene 7067) (P10827 whole entry, looked up, the tested form may be a part): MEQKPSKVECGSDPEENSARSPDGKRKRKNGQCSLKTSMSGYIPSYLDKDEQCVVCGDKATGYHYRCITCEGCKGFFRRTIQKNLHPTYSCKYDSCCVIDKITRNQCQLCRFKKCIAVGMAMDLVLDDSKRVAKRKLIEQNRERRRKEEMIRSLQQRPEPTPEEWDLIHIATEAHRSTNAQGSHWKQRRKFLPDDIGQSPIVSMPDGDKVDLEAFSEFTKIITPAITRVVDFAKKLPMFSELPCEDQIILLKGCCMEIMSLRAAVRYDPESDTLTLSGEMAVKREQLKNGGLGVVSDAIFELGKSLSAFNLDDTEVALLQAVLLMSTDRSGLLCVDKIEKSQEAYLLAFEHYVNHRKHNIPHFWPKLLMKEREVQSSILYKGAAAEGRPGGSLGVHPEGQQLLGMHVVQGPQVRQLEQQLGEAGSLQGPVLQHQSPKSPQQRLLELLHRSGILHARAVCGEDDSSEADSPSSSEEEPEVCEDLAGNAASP

In general, AC50 refers to the concentration giving half of the maximal activity seen. Take `O=c1cc(-c2ccccc2)oc2cc(O)cc(O)c12`: the molecule was called inactive in [1] and in assay [2]. In addition, the AC50 in [3] was 10.9 µM (active) and 7.51 µM (active).

Turning to `CN(CCOc1ccc(CC2SC(=O)NC2=O)cc1)c1ccccn1` (configuration not stated), the outcome in assay [1] was inactive.

On to `O=C(Oc1ccccc1)c1ccc(O)cc1`, for which the molecule was classed as inactive in assay [3].

In the case of `CC1CC(OC(=O)c2ccccc2O)CC(C)(C)C1` (configuration not stated), the molecule was classed as inactive in assay [4], in [5], in assay [6], in [7], in assay [8] and in assay [9].

`Cc1ccc(C(C)C)cc1O`: the molecule was classed as inactive in assay [4], in assay [5], in [7], in assay [8] and in [9]. Also, in assay [6], the AC50 is 33 µM (active).

Source of the values: PubChem BioAssay (EPA / NIEHS).
